Data from PubChem BioAssay (EPA / NIEHS).
The source made the active and inactive calls. The calls were made as follows: active = hit-call score of the fitted dose curve at least 0.9, where 1 is the maximum; inactive = score below 0.9.

read-out: E-selectin (Homo sapiens) (UniProt P16581); experiment: BSK_3C_Eselectin: BioMAP Diversity Plus: 3C Assay for Eselectin Biomarker Activity (AID 2283015); settings: primary human endothelial cells (HUVEC); actives raise or lower the signal
Description: BSK_3C is a cell-based, multiplexed-readout assay that uses umbilical vein endothelium, a human vascular primary cell, with measurements taken at 24 hours after chemical dosing in a 96-well plate.BSK_3C_Eselectin is an assay component measured in the BSK_3C assay. It measures E-selectin antibody related to regulation of gene expression using ELISA technology.Data from the assay component BSK_3C_Eselectin was analyzed into 1 assay endpoint. This assay endpoint, BSK_3C_Eselectin, was analyzed with bidirectional fitting relative to DMSO as the negative control and baseline of activity. Using a type of binding reporter, gain or loss-of-signal activity can be used to understand changes in the signaling as they relate to the gene SELE. Furthermore, this assay endpoint can be referred to as a primary readout, because this assay has produced multiple assay endpoints where this one serves a signaling function. To generalize the intended target to other relatable targets, this assay endpoint is annotated to the cell adhesion molecules intended target family, where the subfamily is selectins.
The levels of cell surface (or secreted, indicated by the prefix "s") biomarker endpoints were measured by ELISA. Overt cytotoxicity to cells in confluent adherent cultures (all systems other than the BT system) was assessed by measuring total protein levels using sulforhodamine B (SRB) staining in parallel cultures at the time of biomarker measurements, indicated as SRB endpoints. For proliferation assays for adherent cell types, individual cell types are cultured at sub-confluence and relative cell numbers quantified by SRB staining at time points optimized for each system (48 h: 3C and CASM3C systems; 72 h: BT and HDF3CGF systems; 96 h: SAg system). SRB was performed by staining cells with 0.1% SRB after fixation with 10% TCA and reading wells at 560 nm.Viability and proliferation of PBMC (T cells) was quantified by Alamar Blue reduction for the SAg and BT systems. For PBMC viability (referred to as PBMC Cytotoxicity within the assay endpoint names), cells were plated (75,000/well in a 96-well plate) and then chemical samples added for 1 h before addition of activators, SEB and TSST-1 (20 ng/mL final concentration each). Cells were incubated for 90 h. Then, Alamar Blue (20 uL/well) (Invitrogen, Cat DAL1100) was added for 6 h, and the plates were read with a fluorescence microplate reader at 546/580 nm (excitation/emission). For PBMC proliferation, cells were plated and activated as above but incubated for only 16 h prior to addition of Alamar Blue. Plates were read after 6 h.

Chain of E-selectin (Homo sapiens) (P16581 whole entry, looked up): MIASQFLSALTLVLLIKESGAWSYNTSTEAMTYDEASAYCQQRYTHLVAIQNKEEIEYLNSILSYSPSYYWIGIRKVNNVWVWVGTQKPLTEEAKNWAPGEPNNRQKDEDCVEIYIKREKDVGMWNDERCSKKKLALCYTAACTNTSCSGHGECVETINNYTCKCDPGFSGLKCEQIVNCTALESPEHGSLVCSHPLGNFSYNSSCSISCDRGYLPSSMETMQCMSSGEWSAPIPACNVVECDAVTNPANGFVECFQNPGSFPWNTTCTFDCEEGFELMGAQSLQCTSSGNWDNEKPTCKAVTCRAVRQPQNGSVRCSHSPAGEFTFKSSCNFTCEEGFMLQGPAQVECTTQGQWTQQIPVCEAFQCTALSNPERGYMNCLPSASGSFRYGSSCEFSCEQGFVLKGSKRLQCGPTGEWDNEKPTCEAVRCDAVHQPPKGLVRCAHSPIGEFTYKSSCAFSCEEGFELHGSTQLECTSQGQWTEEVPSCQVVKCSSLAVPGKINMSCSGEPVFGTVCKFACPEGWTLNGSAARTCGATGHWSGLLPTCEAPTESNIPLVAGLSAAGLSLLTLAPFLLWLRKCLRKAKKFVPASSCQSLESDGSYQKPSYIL

| Compound | outcome | AC50 |
| --- | --- | --- |
| OCc1ccco1 | inactive | – |
| CCOP(=S)(OCC)SCSP(=S)(OCC)OCC | inactive | – |
| COc1cc(OC)nc(NC(=O)NS(=O)(=O)c2ncccc2C(=O)N(C)C)n1 | inactive | – |
| BrCCBr | inactive | – |
| CC12CC1(C)C(=O)N(c1cc(Cl)cc(Cl)c1)C2=O (stereo not given) | inactive | – |
| CC(=O)[O][Hg][c]1ccccc1 | – | 3.04 µM (active) |
| O=C(Nc1ccc2[nH]ccc2c1)c1cc2cc(F)ccc2n1Cc1cccc(F)c1 | – | 10.9 µM (active) |
| CCC(=O)C(CC(C)N(C)C)(c1ccccc1)c1ccccc1 (stereo not given) | inactive | – |
| COP(=S)(OC)Oc1ccc(S(=O)(=O)N(C)C)cc1 | inactive | – |
| CC(C)(C)c1cc(O)ccc1O | – | 31.8 µM (active) |
| CCCCCCCCC(=O)NCc1ccc(O)c(OC)c1 | inactive | – |
| C=C(C)C(=O)[O][Sn]([CH2]CCC)([CH2]CCC)[CH2]CCC | – | 0.148 µM (active) |
| ClCC(Cl)CCl | inactive | – |
| CC(=O)OC(c1ccccc1)C(Cl)(Cl)Cl (stereo not given) | inactive | – |
| Nc1cccc2ccccc12 | inactive | – |
| CCCCCCCCc1ccc(O)cc1 | – | 31.7 µM (active) |
| NC(=S)Nc1ccccc1 | inactive | – |
| COP(=S)(OC)Oc1ccc(Sc2ccc(OP(=S)(OC)OC)cc2)cc1 | – | 26.5 µM (active) |
| NC(=O)O | inactive | – |
| CCOC(=O)/C=C(C)/C=C/C[C@@H](C)CCCC(C)C | – | 26.5 µM (active) |

| Compound | outcome | AC50 |
| --- | --- | --- |
| CCOP(=S)(OCC)Oc1ccc(S(C)=O)cc1 (stereo not given) | inactive | – |
| CCSC(C)CC1CC(=O)C(C(CC)=NOC/C=C/Cl)=C(O)C1 (stereo not given) | inactive | – |
| CCNc1nc(NC(C)(C)C)nc(SC)n1 | inactive | – |
| O=c1[nH]c(=O)[nH]c(=O)[nH]1 | inactive | – |
| CCCCC(CC)CO[N+](=O)[O-] (stereo not given) | – | 35.8 µM (active) |
| Oc1cccc2cccnc12 | – | 20 µM (active) |
| C[C@@H]1C[C@@H]([C@H](O)CC2CC(=O)NC(=O)C2)C(=O)[C@@H](C)C1 | – | 2.4 µM (active) |
| ClC1(Cl)C2(Cl)C3(Cl)C4(Cl)C(Cl)(Cl)C5(Cl)C3(Cl)C1(Cl)C5(Cl)C24Cl (stereo not given) | inactive | – |
| CN(C)N=O | inactive | – |
| C[C@]12CCC(=O)C[C@@H]1CC[C@@H]1[C@@H]2CC[C@]2(C)[C@@H](O)CC[C@@H]12 | – | 18 µM (active) |
| O=C(O)CCC(F)(C(F)(F)F)C(F)(F)F | inactive | – |
| CC(=O)C(Cl)C(=O)N(C)C (stereo not given) | – | 20 µM (active) |
| COP(=S)(OC)Oc1cc(Cl)c(Cl)cc1Cl | inactive | – |
| O=[N+]([O-])c1ccc2c3c(cccc13)CC2 | inactive | – |
| O=Cc1cccc(Oc2ccccc2)c1 | inactive | – |
| COc1cc(-c2ccc(N)c(OC)c2)ccc1N | inactive | – |
| C=CC(=O)OCCCCCC(C)C | inactive | – |
| CC(C)(c1ccccc1)c1ccc(O)c(C(C)(C)c2ccccc2)c1 | – | 10.6 µM (active) |
| ClC(Cl)=C(Cl)C(Cl)=C(Cl)Cl | – | 14.5 µM (active) |
| COC(=O)Cc1ccccc1 | inactive | – |
